In PubChem BioAssay AID743415 (Broad Institute, 2014):
Entries with a potency or affinity are not part of this list. Active and inactive are the calls of the source.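 Rule for the calls: active = compounds lowering Shn3 expression whose fitted half-maximal concentration is at most twice the top valid dose; inconclusive = flat partial decrease or an invalid curve fit; inactive = the rest.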

Test: Shn3 transcript knock-down in Clone20 cells – cell-based, qPCR, cherry-pick, dose response (AID 743415)

Row | Structure (SMILES) | outcome
1 | COC(=O)C1=C(c2ccc(OCc3ccccc3)cc2)C[C@@H]2CC[C@H]1N2C(=O)NCCCCc1ccccc1 | inactive
2 | O=c1[nH]c2ccccc2n1C1CCN(C(CCc2ccccc2)c2nnnn2Cc2ccccc2)CC1 (configuration not stated) | inactive
